Common to all, as to design: species or system human, MV4-11 + K-562 + COLO205 + SK-N-BE2 + OVCAR-8
One assay deals with CSNK1D. As to conditions: read-out: apparent Kd, n = 1.
A further assay concerns CSNK1E. As to conditions: read-out: apparent Kd, n = 1.
Another assay has as its system MAPK14. As to conditions: read-out: apparent Kd, n = 1.
A further assay deals with MAPKAPK2. The settings on record: read-out: apparent Kd, n = 1.
In the next assay the test system is CLK1. As to conditions: read-out: apparent Kd, compound concentrations: 100 nM and 1000 nM (sheet 'Samples'), n = 1.
The next assay deals with CLK4. The settings on record: read-out: apparent Kd, compound concentrations: 100 nM and 1000 nM (sheet 'Samples'), n = 1.
The next assay deals with DYRK1A. The settings on record: read-out: apparent Kd; compound concentrations: 100 nM and 1000 nM (sheet 'Samples'), CATDS: 0.12917753556196801; n = 1.
In another assay the test system is JAK2. The settings on record: read-out: apparent Kd; compound concentrations: 100 nM and 1000 nM (sheet 'Samples'), CATDS: 0.15367863363527601; n = 1.
A further assay deals with PTK2. As to conditions: read-out: apparent Kd, compound concentrations: 100 nM and 1000 nM (sheet 'Samples'), n = 1.
In the next assay the test system is RPS6KA1. As to conditions: read-out: apparent Kd; compound concentrations: 100 nM and 1000 nM (sheet 'Samples'), CATDS: 9.5788061874141406E-2; n = 1.
For the next assay, the system named is RPS6KA3. The settings on record: read-out: apparent Kd; compound concentrations: 100 nM and 1000 nM (sheet 'Samples'), CATDS: 9.4623993582158103E-2; n = 1.
For another assay, the system named is CSNK1A1. As to conditions: read-out: apparent Kd; compound concentrations: 100 nM and 1000 nM (sheet 'Samples'), CATDS: 0.241580521879566; n = 1.
For the next assay, the system named is MYLK3. The settings on record: read-out: apparent Kd; compound concentrations: 100 nM and 1000 nM (sheet 'Samples'), CATDS: 0.254967092830167; n = 1.
A further assay has as its system PKN2. As to conditions: read-out: apparent Kd; compound concentrations: 100 nM and 1000 nM (sheet 'Samples'), CATDS: 0.232185519076441; n = 1.
The next assay concerns TP53RK. As to conditions: read-out: apparent Kd; compound concentrations: 100 nM and 1000 nM (sheet 'Samples'), CATDS: 0.27535936863047; n = 1.
Another assay deals with FER. The settings on record: read-out: apparent Kd; compound concentrations: 100 nM and 1000 nM (sheet 'Samples'), CATDS: 0.191525182518377; n = 1.
For another assay, the system named is FES. As to conditions: read-out: apparent Kd; compound concentrations: 100 nM and 1000 nM (sheet 'Samples'), CATDS: 0.141762780842772; n = 1.
Another assay concerns IGF1R. As to conditions: read-out: apparent Kd; compound concentrations: 100 nM and 1000 nM (sheet 'Samples'), CATDS: 0.28711469302714299; n = 1.
In another assay the test system is INSR. As to conditions: read-out: apparent Kd; compound concentrations: 100 nM and 1000 nM (sheet 'Samples'), CATDS: 0.56670438264140999; n = 1.
In the next assay the test system is PLK1. As to conditions: read-out: apparent Kd; compound concentrations: 100 nM and 1000 nM (sheet 'Samples'), CATDS: 8.4906950641747497E-2; n = 1.
Another assay has as its system MAPK10. The settings on record: read-out: apparent Kd; compound concentrations: 100 nM and 1000 nM (sheet 'Samples'), CATDS: 6.3561216633857096E-2; n = 1.
For a further assay, the system named is MAPK11. The settings on record: read-out: apparent Kd; compound concentrations: 100 nM and 1000 nM (sheet 'Samples'), CATDS: 0.18420027460355101; n = 1.
The next assay deals with MAPK9. As to conditions: read-out: apparent Kd; compound concentrations: 100 nM and 1000 nM (sheet 'Samples'), CATDS: 9.6618855435108605E-2; n = 1.
A further assay concerns NLK. The settings on record: read-out: apparent Kd; compound concentrations: 100 nM and 1000 nM (sheet 'Samples'), CATDS: 5.8542673875263601E-2; n = 1.
Another assay has as its system PRKD2. The settings on record: read-out: apparent Kd; compound concentrations: 100 nM and 1000 nM (sheet 'Samples'), CATDS: 5.9855757256393E-2; n = 1.
The subject of the next assay is PRKD3. As to conditions: read-out: apparent Kd; compound concentrations: 100 nM and 1000 nM (sheet 'Samples'), CATDS: 5.6713144719272697E-2; n = 1.
For a further assay, the system named is RIPK2. The settings on record: read-out: apparent Kd; compound concentrations: 100 nM and 1000 nM (sheet 'Samples'), CATDS: 7.7128877949965702E-2; n = 1.
[1] abbreviates: compound concentrations:100 nM and 1000 nM (sheet 'Samples').

Where two headings read alike, the source gives them in different places.

As to `N#Cc1ccc(Oc2nccc(-c3c(-c4ccc(F)cc4)ncn3C3CCNCC3)n2)cc1` [SB-242721], the potency estimated from few doses with CSNK1D (setting [1]) was 710 nM; in the assay on CSNK1E (setting [1]), 1740 nM; with MAPK14 (setting [1]), 844 nM; with MAPKAPK2 (setting [1]), 496 nM.

Regarding `CCc1cccc(NC(=O)Nc2ccc(Oc3ccc4nc(NC(=O)OC)[nH]c4c3)cc2)c1` [GW673715X], the potency estimated from few doses with CSNK1D (compound concentrations: 100 nM and 1000 nM (sheet 'Samples'), CATDS: 0.27728092810056698) was 739 nM; in the assay on CSNK1E (compound concentrations: 100 nM and 1000 nM (sheet 'Samples'), CATDS: 0.214439081495093), 1270 nM; with MAPK14 (compound concentrations: 100 nM and 1000 nM (sheet 'Samples'), CATDS: 0.234253056752116), 1030 nM; in the assay on MAPKAPK2 (compound concentrations: 100 nM and 1000 nM (sheet 'Samples'), CATDS: 0.28890607877709801), 685 nM.

Turning to `CCCNC(=O)c1ccc(Nc2ncc(C(F)(F)F)c(Nc3ccccc3C(C)=O)n2)c(Br)c1` [BI00801818], the potency estimated from few doses with CLK1 (CATDS: 0.21092266840342) was 154 nM; in the assay on CLK4 (CATDS: 0.13004922294711499), 524 nM; in the assay on DYRK1A, 534 nM; in the assay on JAK2, 330 nM; in the assay on PTK2 (CATDS: 0.76143962131213405), 11.3 nM; in the assay with RPS6KA1 it was 1590 nM. The potency estimated from few doses in the assay with RPS6KA3 was 1690 nM.

`Cc1ccc(-c2cc3c(NC(=O)C4CC4)ncnc3o2)cc1` [GW819230X]: the potency estimated from few doses in the assay with CSNK1A1 is 2130 nM; in the assay with MYLK3, 1910 nM; in the assay with PKN2 it was 2320 nM; in the assay with TP53RK, 1650 nM.

With `COc1cc2c(cc1Nc1nc(Nc3ccsc3C(N)=O)c3cc[nH]c3n1)N(C(=O)CN(C)C)CCC2` [GSK2110236A], the potency estimated from few doses was 1090 nM with CLK1 (CATDS: 8.2490921109223694E-2); 641 nM in the assay on CLK4 (CATDS: 9.1933960168397902E-2); 44.5 nM with FER; 115 nM in the assay on FES; 16.3 nM with IGF1R; 4.73 nM with INSR. The potency estimated from few doses in the assay with PLK1 is 940 nM; in the assay on PTK2 (CATDS: 8.5472412677607995E-2), 909 nM.

`C[C@H](O)CNc1cc(-c2[nH]c3cccnc3c2-c2ccc(F)cc2)ccn1.Cl` [RO3206145-001]: the potency estimated from few doses is 36.6 nM in the assay on CSNK1D (compound concentrations: 100 nM and 1000 nM (sheet 'Samples'), CATDS: 0.227277196740168); 99 nM in the assay with CSNK1E (compound concentrations: 100 nM and 1000 nM (sheet 'Samples'), CATDS: 0.13101963616975801); 1000 nM with MAPK10; 51.5 nM in the assay on MAPK11; 49.4 nM in the assay on MAPK14 (compound concentrations: 100 nM and 1000 nM (sheet 'Samples'), CATDS: 0.188780888737105); 211 nM in the assay on MAPK9. Moreover, the potency estimated from few doses is 103 nM in the assay on MAPKAPK2 (compound concentrations: 100 nM and 1000 nM (sheet 'Samples'), CATDS: 0.128658474948743); 1550 nM with NLK; 1370 nM in the assay with PRKD2; 1880 nM in the assay on PRKD3; 441 nM with RIPK2.
